According to PubChem BioAssay (NCATS):
Inconclusive results are not listed. Entries that show only a call come without a potency. The source made the active and inactive calls. Calls come from the whole dose curve; as a rule, active = well fitted curve in the direction sought with a large enough effect; inconclusive = small, poorly fitted or top-dose-only effect, or another doubt; inactive = no such curve, though single readings can be large; an effect the other way counts as inactive or inconclusive.

Key:
[1] = qHTS of pediatric cancer cell lines to identify multiple opportunities for drug repurposing: Primary screen for SJ-GBM2 cells (AID 1347091); note: potency is the fitted concentration of half-maximal effect
Summary of the method: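 Eight- or eleven-point concentration series, 48 h treatment at 37 degrees C in growth media; readout CellTiter-Glo luminescence. Potency and efficacy were taken from the concentration-response curves.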

[2] = qHTS of pediatric cancer cell lines to identify multiple opportunities for drug repurposing: Primary screen for A673 cells (AID 1347092); note: nearly all actives have a fitted effect of over 45% in size; note: potency is the fitted concentration of half-maximal effect
Summary of the method: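 48 h compound exposure, A673, 500-1,000 cells/well, 37 degrees C/5% CO2. MIPE: 11-point, 0.78 nM-46 µM; NPC: 8-point, 0.59 nM-46 µM (final). Readout CellTiter-Glo luminescence after 15 min RT.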

[3] = qHTS of pediatric cancer cell lines to identify multiple opportunities for drug repurposing: Primary screen for BT-37 cells (AID 1347094); note: series mostly up to about 57 µM
Summary of the method: (§1)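 Viability was measured as metabolically active cells after 48 hours of treatment, read by CellTiter-Glo luminescence. Compounds were tested at multiple final concentrations, giving concentration-response curves.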

[4] = qHTS of pediatric cancer cell lines to identify multiple opportunities for drug repurposing: Primary screen for NB-EBc1 cells (AID 1347095); note: potency is the fitted concentration of half-maximal effect
Summary of the method: as §1

[5] = qHTS of pediatric cancer cell lines to identify multiple opportunities for drug repurposing: Primary screen for Saos-2 cells (AID 1347097); note: nearly all actives have a fitted effect of over 40% in size; note: potency is the fitted concentration of half-maximal effect
Summary of the method: as §1

[6] = qHTS of pediatric cancer cell lines to identify multiple opportunities for drug repurposing: Primary screen for SK-N-SH cells (AID 1347098); note: nearly all actives have a fitted effect of over 65% in size; note: potency is the fitted concentration of half-maximal effect
Summary of the method: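 Cells (500-1,000/well) rested 5 h, then received compounds for 48 h; metabolically active cells were measured by CellTiter-Glo luminescence. Final concentrations spanned up to 46 µM (MIPE, 11-point) or 0.59 nM-46 µM (NPC, 8-point) in primary screens, 11-point in follow-ups.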

[7] = qHTS of pediatric cancer cell lines to identify multiple opportunities for drug repurposing: Primary screen for NB1643 cells (AID 1347099); note: nearly all actives have a fitted effect of over 50% in size; note: potency is the fitted concentration of half-maximal effect
Summary of the method: as §1

[8] = qHTS of pediatric cancer cell lines to identify multiple opportunities for drug repurposing: Primary screen for LAN-5 cells (AID 1347100); note: potency is the fitted concentration of half-maximal effect
Summary of the method: (§2)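 Cells (500-1,000/well) in growth media were settled 5 h at 37 degrees C, then given compounds for 48 h. Viability was read as CellTiter-Glo luminescence. Primary runs used MIPE at 11 points (0.78 nM-46 µM) and NPC at 8 points (0.59 nM-46 µM); follow-ups used 11 points.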

[9] = qHTS of pediatric cancer cell lines to identify multiple opportunities for drug repurposing: Primary screen for SK-N-MC cells (AID 1347093); note: potency is the fitted concentration of half-maximal effect
Summary of the method: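 Metabolically active cells were quantified by ATP-dependent luminescence (CellTiter-Glo, 15 min at room temperature) following 48 h treatment. Cells had been plated at 500-1,000 per well and settled for 5 h beforehand.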

[10] = qHTS of pediatric cancer cell lines to identify multiple opportunities for drug repurposing: Primary screen for U-2 OS cells (AID 1347096); note: nearly all actives have a fitted effect of over 50% in size
Summary of the method: as §2

Compound	Potency [1]	Potency [2]	Potency [3]	Potency [4]	Potency [5]	Potency [6]	Potency [7]	Potency [8]	Potency [9]	Potency [10]
O=C(CCc1ccc(O)cc1)c1c(O)cc(O)cc1O[C@@H]1O[C@H](CO)[C@H](O)[C@H](O)[C@H]1O	inactive	inactive	inactive	inactive	inactive	inactive	26.4 µM (active)	inactive	–	–
N[C@@]1(C(=O)O)CS(=O)(=O)[C@H]2[C@H](C(=O)O)[C@H]21	inactive	1.87 µM (active)	–	inactive	inactive	inactive	–	–	18.7 µM (active)	inactive
CC[C@H]1OC(=O)[C@H](C)[C@@H](O[C@H]2C[C@@](C)(OC)[C@@H](O)[C@H](C)O2)[C@H](C)[C@@H](O[C@@H]2O[C@H](C)C[C@H](N(C)C)[C@@H]2O)[C@](C)(O)C[C@@H](C)CN(C)[C@H](C)[C@@H](O)[C@]1(C)O	inactive	inactive	–	inactive	–	–	inactive	–	inactive	inactive
COC(=O)N[C@H](C(=O)N1CCC[C@@H]1c1ncc(-c2ccc(-c3ccc(-c4cnc([C@@H]5CCCN5C(=O)[C@@H](NC(=O)OC)C(C)C)[nH]4)cc3)cc2)[nH]1)C(C)C	23.5 µM (active)	–	–	26.4 µM (active)	18.7 µM (active)	inactive	–	26.4 µM (active)	–	–
CC(C(=O)O)c1ccc(-c2ccccc2)c(F)c1 (stereo not given)	inactive	14.8 µM (active)	–	inactive	–	24.1 µM (active)	26.4 µM (active)	inactive	–	inactive
O=C1NC(=O)C(=Cc2ccc3nccnc3c2)S1	8.12 µM (active)	–	–	4.57 µM (active)	8.12 µM (active)	inactive	7.24 µM (active)	–	2.29 µM (active)	inactive
CC=CC[C@@H](C)C(=O)[C@H]1C(=O)N[C@@H](C(C)C)C(=O)N(C)CC(=O)N(C)[C@@H](CC(C)C)C(=O)N[C@@H](C(C)C)C(=O)N(C)[C@@H](CC(C)C)C(=O)N[C@@H](C)C(=O)N[C@H](C)C(=O)N(C)[C@@H](CC(C)C)C(=O)N(C)[C@@H](CC(C)C)C(=O)N(C)[C@@H](C(C)C)C(=O)N1C	18.7 µM (active)	–	–	inactive	18.7 µM (active)	30.4 µM (active)	–	–	–	inactive
C[C@]12CC[C@@H]3c4ccc(O)cc4CC[C@H]3[C@H]1C[C@@H](O)[C@H]2O	inactive	–	inactive	–	inactive	–	–	inactive	–	inactive
Cc1c[nH]c(C=C2C(=O)Nc3ccccc32)c1CCC(=O)O	18.7 µM (active)	–	inactive	–	–	24.1 µM (active)	–	18.7 µM (active)	inactive	inactive
NC(=O)c1cccc(-c2cc(Nc3ccc(OC(F)(F)F)cc3)ncn2)c1	inactive	–	inactive	inactive	–	inactive	inactive	–	inactive	inactive
NS(=O)(=O)c1ccc(NC2=CC(=O)c3ccccc3C2=O)cc1	inactive	–	–	–	11.8 µM (active)	30.4 µM (active)	18.7 µM (active)	–	10.5 µM (active)	inactive
CC1CCC(C(=O)N(c2cc(C#CC(C)(C)C)sc2C(=O)O)C2CCC(O)CC2)CC1 (stereo not given)	inactive	inactive	–	–	–	inactive	20.9 µM (active)	inactive	–	inactive
